The text below walks through data of PubChem BioAssay AID2570 (National Center for Advancing Translational Sciences (NCATS), 2010).

Records with an inconclusive call do not appear. Unmarked numbers belong to inactive results. Calls come from the whole dose curve; as a rule, active = well fitted curve in the direction sought with a large enough effect; inconclusive = small, poorly fitted or top-dose-only effect, or another doubt; inactive = no such curve, though single readings can be large or run the other way.

In this assay the target is Vasopressin V1b receptor (Homo sapiens) (UniProt P47901). The assay is described as follows: Counterscreen Concentration-Response Assay for Antagonists of the Neuropeptide S Receptor: Vasopressin Receptor Calcium Signal Transduction. The conditions noted are these: CHO-AVPR1B, vasopressin-stimulated calcium fluorescence, FDSS. From the text: NIH Chemical Genomics Center [NCGC] NIH Molecular Libraries Probe Production centers Network [MLPCN] MLPCN Grant: X01-DA026210-01 Assay Submitter (PI): Heilig, Markus Alexander NCGC Assay Overview: Neuropeptide S receptor (NPSR), previously known as GPR154, is a recently de-orphanized G protein coupled receptor. Its endogenous ligand is the 20 amino acids peptide Neuropeptide S (NPS). […] NPS and its receptor are found in various tissues. Specifically they are highly expressed in brain areas that have been implicated in modulation of arousal, stress and anxiety. […] This change in intracellular calcium can be detected using a calcium indicator dye on a calcium imaging plate reader system (FDSS). […]
Vasopressin V1b receptor (Homo sapiens), sequence (P47901 whole entry, looked up): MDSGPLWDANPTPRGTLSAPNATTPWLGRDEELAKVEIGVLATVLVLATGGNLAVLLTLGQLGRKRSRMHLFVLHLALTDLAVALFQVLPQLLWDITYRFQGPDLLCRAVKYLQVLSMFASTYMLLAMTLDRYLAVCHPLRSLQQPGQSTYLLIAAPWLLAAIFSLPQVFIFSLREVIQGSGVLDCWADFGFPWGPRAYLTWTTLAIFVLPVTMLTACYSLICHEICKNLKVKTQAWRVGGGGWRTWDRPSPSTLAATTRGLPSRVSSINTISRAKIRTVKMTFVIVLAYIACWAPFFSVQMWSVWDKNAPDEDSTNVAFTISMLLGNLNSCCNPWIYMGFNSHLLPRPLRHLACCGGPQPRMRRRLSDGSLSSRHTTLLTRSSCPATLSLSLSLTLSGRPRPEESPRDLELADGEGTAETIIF
NCGC Assay Protocol Summary: A Chinese hamster ovary (CHO) cell line stably expressing human vasopressin receptor (AVPR1B) was maintained in F-12 Kaighn's media (Invitrogen, Carlsbad, CA, 21127) supplemented with 10 % FBS, 100 units/ml penicillin, 100 ug/ml streptomycin and 250 ug/ml geneticin at 37C, 5% CO2 in a humidified atmosphere. […] The assay was performed on a FDSS-7000 kinetic plate reader in 1536-well format. The maximums of kinetic fluorescence responses were converted into text files using the instrument's software data export utility. […] AC50 values were determined from concentration-response data modeled with the standard Hill equation. […]
For orientation: A counterscreen serves to expose hits that act by an unwanted route or on another target.

For `Cc1c(P(=S)(c2ccccc2)c2ccccc2)[n+]2ccccc2n1C`, the max response is 7.72%.
